Test results: PubChem BioAssay (Tox21)
Values joined by “and” are separate entries in the source; they are usually repeats but may differ in a detail not shown here. Equal values may be shown once. Inconclusive results are not listed. Entries that show only a call come without a potency. Some structures have more than one record in an assay (separate samples or runs), and their calls can disagree. Active and inactive are the calls of the source. Unless noted, the call rests on the fitted dose curve; in most records, active means well fitted curve in the direction sought with a large enough effect in the repeat runs; inconclusive means weak or mixed curves; inactive means no such curve, though single readings can be large; an effect the other way counts as inactive or inconclusive.

Legend:
[1] = qHTS assay to identify small molecule antagonists of the estrogen related receptor (ERR) signaling pathway from Tox21 library - cell viability counter screen (AID 1224834); further: nearly all actives have a fitted effect of over 30% in size; further: potency means the concentration at half of the fitted maximal effect
Summary of the method: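 ERR cells, 2,000/well; 6 h settle at 37 C/5% CO2; pin-tool compound transfer in DMSO; 17.5 h at 37 C; CellTiter-Fluor, 30 min; fluorescence intensity.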

[2] = target: Luciferin 4-monooxygenase (Photinus pyralis) (UniProt P08659); assay: qHTS assay to identify small molecule inhibitors of firefly luciferase (AID 1224835); further: nearly all actives have a fitted effect of over 25% in size; further: potency means the concentration at half of the fitted maximal effect
Luciferin 4-monooxygenase (Photinus pyralis), sequence (P08659 whole entry, looked up): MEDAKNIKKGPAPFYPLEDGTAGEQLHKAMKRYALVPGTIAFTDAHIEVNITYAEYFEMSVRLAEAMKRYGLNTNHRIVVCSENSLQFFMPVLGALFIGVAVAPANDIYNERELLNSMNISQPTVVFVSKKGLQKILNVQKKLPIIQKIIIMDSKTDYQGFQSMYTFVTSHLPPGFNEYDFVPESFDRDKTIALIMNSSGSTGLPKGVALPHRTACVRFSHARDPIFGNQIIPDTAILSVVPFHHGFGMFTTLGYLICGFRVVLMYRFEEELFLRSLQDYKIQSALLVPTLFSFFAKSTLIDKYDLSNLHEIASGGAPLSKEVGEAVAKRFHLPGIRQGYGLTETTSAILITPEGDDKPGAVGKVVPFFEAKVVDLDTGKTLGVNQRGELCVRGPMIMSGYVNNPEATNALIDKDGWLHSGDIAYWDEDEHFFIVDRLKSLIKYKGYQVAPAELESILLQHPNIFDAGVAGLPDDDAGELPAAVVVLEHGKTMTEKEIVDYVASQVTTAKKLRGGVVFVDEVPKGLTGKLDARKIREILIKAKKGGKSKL
Summary of the method: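 Quantitative HTS format; KM concentrations of both substrates. Purified P. pyralis FLuc activity quantified from luminescence images.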

[3] = qHTS assay to identify small molecule agonists of the constitutive androstane receptor (CAR) signaling pathway - cell viability counter screen (AID 1224836); further: nearly all actives have a fitted effect of over 45% in size
Summary of the method: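 Fluorescence from CellTiter-Fluor indicates live cells after 23 h exposure. The human hepatoma line expresses hCAR and a CYP2B6-2.2kb reporter. Incubation medium contains 0.75 uM PK11195 (final).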

[4] = target: Nuclear receptor subfamily 1 group I member 3 (Homo sapiens) (UniProt Q14994); assay: qHTS assay to identify small molecule antagonists of the constitutive androstane receptor (CAR) signaling pathway (AID 1224838);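 further: HepG2 cells stably expressing hCAR with CYP2B6 luciferase reporter stimulated by CITCO; nearly all actives have a fitted effect of over 40% in size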; further: potency means the concentration at half of the fitted maximal effect
Nuclear receptor subfamily 1 group I member 3 (Homo sapiens), sequence (Q14994 whole entry, looked up): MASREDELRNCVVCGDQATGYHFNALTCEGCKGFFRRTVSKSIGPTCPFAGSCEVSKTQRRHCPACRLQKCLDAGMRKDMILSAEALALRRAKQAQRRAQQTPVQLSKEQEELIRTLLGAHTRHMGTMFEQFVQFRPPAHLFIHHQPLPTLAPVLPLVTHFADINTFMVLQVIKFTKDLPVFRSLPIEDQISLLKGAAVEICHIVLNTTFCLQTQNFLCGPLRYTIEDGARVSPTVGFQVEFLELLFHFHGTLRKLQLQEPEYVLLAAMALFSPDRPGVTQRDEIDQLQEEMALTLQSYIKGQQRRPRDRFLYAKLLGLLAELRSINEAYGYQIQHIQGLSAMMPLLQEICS
Summary of the method: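 Antagonist mode used CITCO at a final 50 nM to activate CAR in human hepatoma HepG2 cells carrying stable hCAR and a 2.2 kb CYP2B6 promoter-luciferase construct. Compounds were tested at 15 concentrations over 24 h, with luminescence as the end point.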

[5] = qHTS assay to identify small molecule antagonists of the estrogen related receptor signaling pathway with the pleiotropic PPARgamma coactivator (PGC) from Tox21 10K library - cell viability counter screen (AID 1224840; active means well fitted cell-killing curve with a large enough effect in the repeat runs, not every such curve was filed as active; further: nearly all actives have a fitted effect of over 40% in size; further: potency means the concentration at half of the fitted maximal effect)
Summary of the method: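 Multiplexed viability counter screen in the PGC/ERR cell line: cells treated with DMSO-dissolved compounds for 17.5 hours at 37 C, then viability measured as CellTiter-Fluor fluorescence.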

[6] = qHTS assay to identify small molecule antagonists of the estrogen related receptor signaling pathway with the pleiotropic PPARgamma coactivator (PGC) from Tox21 10K library (AID 1224841; call rule not given here; further: actives are mostly falling curves and most rising ones were filed inactive; nearly all actives have a fitted effect of over 50% in size; further: potency means the concentration at half of the fitted maximal effect)
Summary of the method: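 Steps: plate 2,000 PGC/ERR cells per well; incubate 6 h at 37 C with 5% CO2; transfer compounds from DMSO stocks by pin tool; incubate 18 h at 37 C; add One-Glo; measure luminescence 30 min later.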

[7] = qHTS assay to identify small molecule agonists of the estrogen related receptor signaling pathway with the pleiotropic PPARgamma coactivator (PGC) from Tox21 10K library (AID 1224842); further: nearly all actives have a fitted effect of over 15% in size
Summary of the method: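 PGC/ERR reporter cells (NTP line) were seeded 2,000 per well, rested 6 h at 37 C/5% CO2, then pin-dosed with compounds in DMSO for 18 h at 37 C; luciferase read by One-Glo luminescence after 30 min at room temperature.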

[8] = target: Thyrotropin receptor (Homo sapiens) (UniProt P16473); assay: qHTS assay to identify small molecule agonists of the thyroid stimulating hormone receptor (TSHR) signaling pathway (AID 1224843; calls by dose curve; further: nearly all actives have a fitted effect of over 45% in size; further: potency means the concentration at half of the fitted maximal effect)
Thyrotropin receptor (Homo sapiens), sequence (P16473 whole entry, looked up): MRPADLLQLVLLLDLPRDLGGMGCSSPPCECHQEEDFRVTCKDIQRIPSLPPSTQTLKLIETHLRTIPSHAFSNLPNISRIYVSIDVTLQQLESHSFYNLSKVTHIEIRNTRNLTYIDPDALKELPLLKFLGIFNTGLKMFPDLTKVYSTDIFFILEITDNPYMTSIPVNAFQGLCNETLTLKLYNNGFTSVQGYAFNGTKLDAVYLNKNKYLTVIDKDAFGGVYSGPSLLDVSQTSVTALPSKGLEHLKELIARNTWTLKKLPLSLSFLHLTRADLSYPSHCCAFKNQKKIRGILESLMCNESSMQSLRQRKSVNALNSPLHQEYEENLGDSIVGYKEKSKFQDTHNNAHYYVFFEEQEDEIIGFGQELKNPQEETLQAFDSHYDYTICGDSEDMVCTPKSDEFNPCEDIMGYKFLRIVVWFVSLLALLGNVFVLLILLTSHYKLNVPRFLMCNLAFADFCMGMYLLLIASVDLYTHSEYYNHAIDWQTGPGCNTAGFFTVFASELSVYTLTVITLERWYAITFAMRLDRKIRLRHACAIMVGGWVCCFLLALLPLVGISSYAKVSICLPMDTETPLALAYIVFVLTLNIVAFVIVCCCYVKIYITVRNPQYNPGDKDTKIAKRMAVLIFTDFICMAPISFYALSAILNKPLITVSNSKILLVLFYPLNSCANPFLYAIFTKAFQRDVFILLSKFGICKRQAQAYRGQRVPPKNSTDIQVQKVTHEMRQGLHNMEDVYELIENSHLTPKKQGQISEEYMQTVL
Summary of the method: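 Using 15 concentrations per compound in triplicate, cAMP production was monitored in TSHR-HEK293 cells after 30 min compound incubation at RT; HTRF reagents followed, with fluorescence intensity recorded after 1 h.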

[9] = qHTS assay to identify small molecule agonists of the hypoxia (HIF-1) signaling pathway - cell viability counter screen (AID 1224844; calls by dose curve; further: nearly all actives have a fitted effect of over 50% in size; further: potency means the concentration at half of the fitted maximal effect)
Summary of the method: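 Cytotoxicity was measured in parallel with the HRE-driven beta-lactamase readout: after 17 hrs of compound exposure at 37C, HRE-bla ME-180 cells received CellTiter-Glo and luminescence was recorded 30 min later.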

[10] = qHTS assay to identify small molecule agonists of H2AX (AID 1224845; active means well fitted activation curve with a large enough effect in the signal ratio in the repeat runs, not every such curve was filed as active; the % refers to the signal ratio)
Summary of the method: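 Wild-type CHO-K1 cells plated overnight, then exposed 3 hr at 37C to compounds at 15 concentrations (0.76% DMSO). Lysed, then HTRF anti-pH2AX(S139)-cryptate/anti-H2AX-d2 detection after 24 hr at room temperature; emissions 665 and 620 nm.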

[11] = qHTS assay to identify small molecule agonists of the hypoxia (HIF-1) signaling pathway (AID 1224846; active means well fitted activation curve with a large enough effect in the signal ratio in the repeat runs, not every such curve was filed as active; the % refers to the signal ratio)
Summary of the method: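 Compounds from the Tox21 10K library, dissolved in DMSO, are tested for induction of a hypoxia response element–controlled beta-lactamase reporter in ME-180 cells. Exposure lasts 17 hrs at 37C after a 5 hr settling period, followed by CCF4-AM FRET substrate.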

[12] = qHTS assay to identify small molecule agonists of H2AX - cell viability counter screen (AID 1224847; calls by dose curve; further: nearly all actives have a fitted effect of over 30% in size; further: potency means the concentration at half of the fitted maximal effect)
Summary of the method: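 Viability of CHO-K1 (wild type) cells after 3 hr compound exposure was measured by CellTiter-Glo luminescence.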

[13] = qHTS assay to identify small molecule antagonists of the estrogen related receptor (ERR) signaling pathway from Tox21 library (AID 1224848); further: nearly all actives have a fitted effect of over 50% in size; further: potency means the concentration at half of the fitted maximal effect
Summary of the method: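 Tox21 10K compounds in DMSO tested for ERR pathway antagonism in NTP's ERR cell line; 18 h, 37 C exposure; ONE-Glo luminescence.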

[14] = qHTS RealTime-Glo MT Cell Viability Assay in HepG2 cells - 24 hour (AID 1224867); further: nearly all actives have a fitted effect of over 50% in size; further: potency means the concentration at half of the fitted maximal effect
Summary of the method: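 Compound treatment began 5 h after plating HepG2 cells (600/well) with NanoLuc luciferase and prosubstrate. Plates stayed at 37 C for 40 h; luminescence was captured at six time points, 0 h through 40 h.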

[15] = A CellTox Green Cytotoxicity Assay to monitor cytotoxicity in HEK293 cells - 0 hour (AID 1224869); further: nearly all actives have a fitted effect of over 50% in size
Summary of the method: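 Cells (HEK293, 600/well) and dye reagent are dispensed together. After 5 h at 37 C, 23 nL compound is pinned in. Plates stay at 37 C for 40 h with fluorescence read at 0h, 8h, 16h, 24h, 32h and 40h.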

[16] = target: Nuclear receptor subfamily 1 group I member 3 (Homo sapiens) (UniProt Q14994); assay: qHTS assay to identify small molecule agonists of the constitutive androstane receptor (CAR) signaling pathway (AID 1224839); further: nearly all actives have a fitted effect of over 15% in size; further: potency means the concentration at half of the fitted maximal effect
Summary of the method: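 Stable hCAR/CYP2B6-2.2kb HepG2 line in DMEM with 10% FBS; compounds (15 concentrations) and 0.75 uM PK11195 final, 24 h at 37 C/5% CO2, then ONE-Glo luminescence after 30 min.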

[17] = qHTS RealTime-Glo MT Cell Viability Assay in HEK293 cells - 32 hour (AID 1224868); further: nearly all actives have a fitted effect of over 50% in size; further: potency means the concentration at half of the fitted maximal effect
Summary of the method: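 Quantitative high-throughput screen of the Tox21 10K library in HEK293: cells and RealTime-Glo reagents plated together, compound added at 5 h, luminescence monitored through 40 h at 37 C.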

[18] = qHTS assay to identify small molecule antagonists of the constitutive androstane receptor (CAR) signaling pathway - cell viability counter screen (AID 1224837); further: nearly all actives have a fitted effect of over 45% in size
Summary of the method: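 Viability was measured with CellTiter-Fluor in a HepG2 line carrying stably transfected hCAR and a CYP2B6-2.2kb construct. Cells were exposed for 23 hr at 37 C to 15 compound concentrations with 50 nM CITCO as agonist.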

[19] = qHTS assay to identify small molecule agonists of the estrogen related receptor (ERR) signaling pathway from Tox21 library (AID 1224849; calls by dose curve; further: nearly all actives have a fitted effect of over 15% in size); details: ERR reporter cell line, ONE-Glo luciferase, 18 h; at 92.4 µM (top of the series) unless noted
Summary of the method: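 Cells carrying the ERR reporter were plated and allowed to settle for 6 h, exposed to library compounds for 18 h at 37 C, then lysed with ONE-Glo and luminescence measured.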

| Structure (SMILES) | Potency [1] | Potency [2] | Potency [3] | Potency [4] | Potency [5] | Potency [6] | Potency [7] | Potency [8] | Potency [9] | outcome [10] | outcome [11] | Potency [12] | Potency [13] | Potency [14] | outcome [15] | Potency [16] | Potency [17] | Potency [18] | activity change, positive = activation [19] |
| --- | --- | --- | --- | --- | --- | --- | --- | --- | --- | --- | --- | --- | --- | --- | --- | --- | --- | --- | --- |
| CNC(=O)Oc1ccccc1C(C)C | inactive | inactive | inactive | inactive | inactive | inactive | inactive | inactive | inactive | inactive | inactive | inactive | inactive | inactive | inactive | – | – | – | – |
| CC1N=C(N)OC1c1ccccc1 (stereo unspecified) | inactive | inactive | inactive | inactive | inactive | – | – | inactive | inactive | inactive | – | inactive | – | inactive | inactive | inactive | inactive | – | – |
| COc1cccc(C=O)c1 | inactive | – | inactive | inactive | inactive | inactive | inactive | inactive | inactive | inactive | inactive | inactive | inactive | inactive | inactive | inactive | inactive | inactive | 0.51% (inactive) |
| COc1ccccc1OC | inactive | – | inactive | inactive | inactive | inactive | inactive | inactive | inactive | inactive | inactive | inactive | inactive | inactive | inactive | inactive | inactive | inactive | – |
| CCN[C@@H](C)Cc1cccc(C(F)(F)F)c1 | inactive | inactive | – | inactive | inactive | – | – | inactive | inactive | inactive | inactive | inactive | – | inactive | inactive | inactive | – | inactive | – |
| CC(C)C(C)(N)C#N (stereo unspecified) | inactive | inactive | – | inactive | inactive | – | – | – | inactive | inactive | inactive | inactive | – | inactive | inactive | inactive | inactive | inactive | – |
| BrCC1CO1 (stereo unspecified) | inactive | inactive | – | inactive | inactive | – | – | – | inactive | inactive | inactive | inactive | – | inactive | inactive | inactive | inactive | inactive | – |
| CCOC(=O)CC(SP(=S)(OC)OC)C(=O)OCC (stereo unspecified) | inactive | – | inactive | inactive | inactive | – | – | inactive | 49 µM (active) and inactive | inactive | inactive | inactive | – | inactive | inactive | 21.7 µM (active) and 26.6 µM (active) | inactive | inactive | – |
| CCOP(=O)(CN(CCO)CCO)OCC | inactive | inactive | – | – | inactive | – | – | inactive | inactive | inactive | inactive | inactive | – | inactive | inactive | – | inactive | inactive | – |
| ClC1=C(Cl)C2(Cl)C(CBr)CC1(Cl)C2(Cl)Cl (stereo unspecified) | inactive | inactive | – | – | inactive | – | – | 4.33 µM (active) and 10.6 µM (active) | inactive | inactive | inactive | 113 µM (active) and inactive | – | inactive | inactive | – | 49 µM (active) and inactive | inactive | – |
| O=C1C2CC=CCC2C(=O)N1SC(Cl)(Cl)Cl (stereo unspecified) | inactive and 53.6 µM (active) | 25.1 µM (active) and 31.2 µM (active) | – | inactive and 13.5 µM (active) | inactive and 30.1 µM (active) | 7.66 µM (active) and 47.8 µM (active) | inactive | inactive and 21.3 µM (active) | 6.07 µM (active) | – | – | – | inactive and 30.1 µM (active) | inactive and 24.1 µM (active) | inactive | inactive | – | – | – |
| CCc1ccc(C2CCNCC2)cc1 | inactive | inactive | – | – | inactive | – | – | – | inactive | inactive | inactive | inactive | – | inactive | inactive | – | inactive | – | – |
| CC(C)c1ccc(O)cc1 | inactive | – | inactive | inactive | inactive | inactive | inactive | inactive | inactive | – | inactive | inactive | inactive | inactive | inactive | inactive | inactive | inactive | – |
| c1ccc2c(c1)CCNC2 | inactive | inactive | – | inactive | inactive | inactive | inactive | inactive | inactive | inactive | inactive | inactive | inactive | inactive | inactive | inactive | – | – | -19.6% (inactive) |
| CC(C)(N)Cc1ccccc1Cl | inactive | inactive | – | – | inactive | inactive | inactive | inactive | inactive | inactive | inactive | inactive | inactive | inactive | inactive | – | inactive | inactive | – |
| CCC1(c2cccc(O)c2)CCCCN(C)C1 (stereo unspecified) | inactive | inactive | – | – | inactive | – | – | inactive | inactive | inactive | – | inactive | – | inactive | inactive | – | – | inactive | – |
| COP(=O)(O)OC | inactive | – | inactive | inactive | inactive | – | – | inactive | inactive | inactive | inactive | inactive | – | inactive | inactive | inactive | inactive | inactive | – |
| O=C(O)C(F)(F)C(F)(F)C(F)(F)C(F)(F)C(F)(F)C(F)(F)F | inactive | – | inactive | inactive | inactive | – | – | inactive | – | inactive | inactive | inactive | – | inactive | inactive | inactive | – | inactive | – |
| CCCCCCC1CCOC1=O (stereo unspecified) | inactive | – | inactive | inactive | inactive | inactive | inactive | inactive | inactive | inactive | – | inactive | inactive | inactive | inactive | inactive | inactive | inactive | – |
